Experimental data as given in PubChem BioAssay AID778 (Sanford-Burnham Center for Chemical Genomics, 2007).
Screen size: about 96,000 compounds; about 20,000 (21%) were called active. These entries were drawn from the full list. Values without a mark were called inactive.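 Rule for the calls: active = CYP2C19 inhibition above a set limit at 5 µM in the primary screen (cut at about 50% in these data); inactive = the rest.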

biological target: Cytochrome P450 2C19 (Homo sapiens) (UniProt P33261); experiment: blockers of cytochrome P450 2C19 activity – biochemical, luminescence, ADME assay, primary screen (AID 778); conditions: CYP2C19 Supersomes, luciferin-H EGE luminescence, 30 min; at 5 µM; stronger effect = higher value;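 note: plate controls were negative control wells for no effect and 2.5 mM tranylcypromine positive control for full effect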
Sequence (P33261 whole entry, looked up): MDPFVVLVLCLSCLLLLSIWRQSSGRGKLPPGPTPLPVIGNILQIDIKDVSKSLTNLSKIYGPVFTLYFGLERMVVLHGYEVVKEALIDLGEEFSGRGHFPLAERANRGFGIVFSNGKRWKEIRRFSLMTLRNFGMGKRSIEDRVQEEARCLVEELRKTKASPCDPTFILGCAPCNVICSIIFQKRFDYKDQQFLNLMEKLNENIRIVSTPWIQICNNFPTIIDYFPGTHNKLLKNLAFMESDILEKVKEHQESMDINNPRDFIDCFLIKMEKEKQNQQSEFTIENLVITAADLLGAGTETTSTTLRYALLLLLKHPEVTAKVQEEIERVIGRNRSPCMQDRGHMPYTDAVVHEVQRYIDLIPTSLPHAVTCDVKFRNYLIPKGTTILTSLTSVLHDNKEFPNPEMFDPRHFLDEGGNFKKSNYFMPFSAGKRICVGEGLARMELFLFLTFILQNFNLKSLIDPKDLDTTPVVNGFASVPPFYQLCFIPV

SMILES | inhibition
CCOC(=O)Cc1csc(NC(=O)CSc2nc(C)cc(=O)[nH]2)n1 | 12.8%
Cc1ccn2cc(-c3nonc3C)cc2c1 | 50.1% (active)
CCC(=O)NC(NCC1CCCO1)C(Cl)(Cl)Cl (configuration not stated) | 8.6%
Cc1ccc(S(=O)(=O)N(CC(=O)NCCSC2CCCCC2)c2ccccc2F)cc1 | -4.4%
CCOc1c2ccc(C(=O)NC3CCCc4ccccc43)cc2nn1CC (configuration not stated) | 29.9%
O=C(O)CSCc1ccc(C(=O)O)o1 | -3%
Cc1nnc2sc(-c3ccco3)nn12 | -0.9%
CC(=NCc1ccco1)C1=C(O)c2ccccc2C1=O | 81.8% (active)
O=C(CSc1nc2ncccc2[nH]1)Nc1ccc2c(c1)OCCO2 | 82.3% (active)
COc1cc2[nH]c(=S)n(Cc3ccc(C)o3)c(=O)c2cc1OC | -7.9%
C[C@H](NC(=O)OC(C)(C)C)c1nnc(SCC(=O)Nc2ccc(Br)cc2)o1 | 62.5% (active)
CCCOC(=O)C1=C(C)NC2=C(C(=O)C(C(=O)OC)C(C)C2)C1c1ccc(N(C)C)cc1 (configuration not stated) | 3.6%
CCCCOc1ccc(NC(=O)CSCC(=O)OCC)cc1 | 14.3%
Cc1ccc(NC(=O)CN2CCC3(O)CCCCC3C2c2ccc3c(c2)OCO3)c(C)c1 (configuration not stated) | 63.9% (active)
Cc1cc(NC(=O)CCC2COc3ccccc3O2)no1 (configuration not stated) | 23.1%
Cc1ccc(S(=O)(=O)N(C)CC(=O)N2CCc3ccccc32)cc1 | 9.1%
Cc1ccc(Nc2nc(-c3sc(NC(=O)c4ccccc4)nc3C)cs2)cc1 | 17.1%
CCC1CCCCN1CCNC(=O)c1[nH]c(C)c(C(C)=O)c1C (configuration not stated) | 2.4%
COc1cc(C2CC(=O)N3CN(Cc4ccccc4)CSC3=C2C#N)ccc1OCc1ccccc1 (configuration not stated) | 33%
N#Cc1c(NC(=O)CSc2nc3ccccc3c(=O)n2Cc2ccco2)sc2c1CCCC2 | -5.2%
Cc1ccc(CCn2c3c(c4ccccc42)CN(C)CC3)cn1 | 7.8%
O=C(CN1C(=O)NC2(CCCC2)C1=O)Nc1ccc(F)c(F)c1F | 0.4%
CSCCC(NS(=O)(=O)c1ccc2c(c1)oc(=O)n2C)C(=O)NC1CCCc2ccccc21 (configuration not stated) | 7.6%
O=C(Cn1cnc2c(cnn2-c2ccccc2)c1=O)NCc1ccccc1 | -10.8%
Cc1cc2c(cc1C)NC(c1ccccn1)C1=C(CC(C)(C)CC1=O)N2 (configuration not stated) | 1.3%
CS(=O)(=O)c1ccc2nc(NC(=O)C3C4C=CC(C4)C3C(=O)O)sc2c1 (configuration not stated) | 0.7%

SMILES | inhibition
Cc1nc(-c2ccccc2)sc1C(=O)/C=C/c1ccccc1 | 16.8%
COc1ccc(NC(=O)COC(=O)Cn2c(C)nc3ccccc32)cc1OC | -0.3%
COc1ccc(Cn2c(C)c(C)c(C#N)c2NC(=O)Nc2ccc(F)cc2)cc1 | 4.4%
COc1cccc(Nc2nnc(SCC(=O)N3CC(C)OC(C)C3)s2)c1 (configuration not stated) | 36%
COc1ncnc2sc3c(c12)CCCC3 | 36.6%
O=C(COC(=O)CCc1c[nH]c(=O)[nH]1)Nc1ccccc1Cl | -10%
O=C(CN1CCN(c2ccccn2)CC1)NC1CCCCC1 | 6.6%
N#Cc1nc(Cc2ccccc2)oc1NCCc1ccccc1 | 64.7% (active)
CCCCc1nc2ccccc2c(=O)n1NC(=O)c1c(O)c2cccc3c2n(c1=O)CC3 | 8%
CCCCCCCCOC1OC(CO)C(O)C(O)C1NC(C)=O (configuration not stated) | -4.2%
Cc1cc(=O)n2nc(N3CCCC3C(=O)NCCCN3CC(C)CC(C)C3)sc2n1 (configuration not stated) | 2.4%
CCc1nnc(NC(=O)CCC(=O)O)s1 | -16.3%
COC(=O)Nc1ncc(CN2CCCCC2)s1 | -1.3%
COC(=O)C1(S(=O)(=O)C2(C(=O)OC)CCCC2)CCCC1 | 65.4% (active)
O=C(CN1CCN(CC(=O)Nc2ccc3c(c2)OCO3)CC1)Nc1ccc(F)cc1 | 16.8%
Cc1cc2cc3c(cc2nc1SCC(=O)Nc1c(C)cccc1C)CCC3 | 15.7%
CCCOC(=O)Nc1ccccc1C(N)=O | 5.8%
CN(C)CCNC(=O)C(C(=O)c1ccccc1)n1ccccc1=O (configuration not stated) | -10.3%
COc1cccc2sc(Nc3nc(C)c(C(C)=O)s3)nc12 | 12.5%
CCC(C)(C)n1nnnc1C(c1ccccc1OC)N1CCSCC1 (configuration not stated) | 11.4%
O=C(Nc1c(C(=O)N2CCCCC2)cnn1-c1ccccc1)c1ccco1 | -7.8%
COc1ccc(CCNC(=O)C2CCCN(Cc3nc(-c4cccc(Cl)c4)oc3C)C2)cc1OC (configuration not stated) | 87.1% (active)
COc1ccc(-c2nnn(CC(=O)N(CCO)C(C(=O)NC3CCCC3)c3ccc(F)cc3)n2)cc1 (configuration not stated) | 7.8%
Cc1cc(C)cc(NC(=O)C2CCN(c3nc(C)cc(C)n3)CC2)c1 | -2.3%
Cc1nc(SCC(=O)c2ccccc2)c([N+](=O)[O-])[nH]1 | 23.7%
COc1ccc(OC)c(NC(=O)CSc2nc(N)c(-c3ccccc3)c(=O)[nH]2)c1 | 11.1%

SMILES | inhibition
c1ccc(-c2ccnc3nc(-n4cccc4)nn23)cc1 | 1.1%
COc1ccccc1N1CCN(C(=O)c2c(-c3c(Cl)cccc3Cl)noc2C)CC1 | 78.9% (active)
Cc1ccc(S(=O)(=O)N2CCCC2C(=O)NCc2ccco2)cc1 (configuration not stated) | 81.7% (active)
Cc1cccc(N2C(=O)C3C(c4ccccc4)OC4(C(=O)c5ccccc5C4=O)C3C2=O)c1 (configuration not stated) | -10.6%
CC(=O)NS(=O)(=O)c1ccc(NC(=S)NC(=O)C(C)(C)C)cc1 | -2.4%
CC(=O)c1c(N2CCOCC2)nc(=S)n(Cc2ccccc2)c1C | 12.8%
O=C(O)Cc1ccc(NC(=O)C2CCCCC2C(=O)O)cc1 (configuration not stated) | 2.3%
Cn1c(SCc2c(F)cccc2Cl)nnc1-c1cnccn1 | 25.9%
O=C(c1ccc(=O)[nH]c1)N(Cc1ccco1)C1(C(=O)NC2CCCCC2)CCCCC1 | -4.2%
CCc1cccc2c(C=C(C#N)C#N)cn(CC(=O)N3CCCCC3)c12 | -0.7%
CCC(=O)Nc1ccccc1N1CCN(S(C)(=O)=O)CC1 | 10.6%
O=C(Cc1cccs1)N1CCCC(c2nc(-c3ccc(S(=O)(=O)N4CCCC4)cc3)no2)C1 (configuration not stated) | 7.4%
CCC(=O)N1CCN=C1SCc1ccc(F)cc1 | 78.7% (active)
COc1ccc(C(=O)Nc2ccc(S(=O)(=O)Nc3onc(C)c3C)cc2)cc1OC | 15.5%
CCOc1cc(CN2CCN(C(=O)CC(C)C)CC2)ccc1OC | -10.6%
N=c1n(Cc2ccc(Cl)cc2)c2ccccc2n1CC(O)c1ccco1 (configuration not stated) | 83.1% (active)
COc1ccc(S(=O)(=O)N2CCC(C(=O)N3CCc4ccccc4C3)CC2)cc1OC | 53.6% (active)
CCOC(=O)c1c(-c2ccccc2)csc1NC(=S)NC(=O)c1ccccc1 | -8.6%
CCCC(C(=O)NCc1ccco1)N(C(=O)CNS(=O)(=O)c1ccccc1)C1CCCC1 (configuration not stated) | 78.3% (active)
CCCCN=C1N/C(=C\c2ccco2)C(=O)N1c1ccccc1 | 0.7%
COc1cc(=O)[nH]c(=O)n1C(=O)Cc1ccccc1 | 5.6%
CC(C)C(=O)N1CCN(c2nc(-c3ccccc3)c3c(c2C#N)CC(C)(C)OC3)CC1 | 95.4% (active)
Cc1ccc2[nH]c(=O)c(-c3nc4c(C)cccn4c3NCc3ccco3)cc2c1 | -0.9%
O=C(NCc1ccc2c(c1)OCO2)C12CC3CC(CC(C3)C1)C2 | 26.4%
CN(C)c1ccc(CNC23CN4CN(CN(C4)C2)C3)cc1 | 0.2%
CCOC(=O)c1sc(=S)n(-c2cccc(OC)c2)c1N | 31.5%

SMILES | inhibition
COc1ccccc1CNC(=O)C1CCCN(S(=O)(=O)c2cccc3cccnc23)C1 (configuration not stated) | 16%
CCNC(=S)Nc1cccc(Cl)c1C | 48%
Cc1cc(C(=O)Nc2c(C)nn(Cc3ccccc3)c2C)on1 | 11.7%
Cc1cc(C(=O)OCC(=O)NCc2ccco2)c(C)n1-c1ccccc1 | 71.8% (active)
Cc1onc(-c2c(Cl)cccc2Cl)c1C(=O)c1c[nH]c(C(=O)NC2CC2)c1 | 0.9%
Nc1c(C(=O)NCc2ccccc2)nnn1Cc1cccc(Cl)c1 | 6.4%
CCn1c2ccccc2c2cc(NC(=S)N3CCOCC3)ccc21 | 11.1%
COc1cc(C2C(C#N)=C(C)NC3=C2C(=O)CC(C)(C)C3)ccc1O (configuration not stated) | 20.5%
Cc1ccccc1N1CC(c2nc3ccccc3[nH]2)CC1=O (configuration not stated) | 81.9% (active)
CNC(=O)c1c(NC(NC(=O)c2ccco2)C(=O)c2ccc(Cl)cc2)sc2c1CCCC2 (configuration not stated) | 21.4%
O=C(Nc1ccccc1[N+](=O)[O-])C1C(c2ccccc2)=C1c1ccccc1 | 18.5%
Cn1c(=O)n(CCc2ccccc2)c(=O)c2c1nc1n2CCCN1c1ccccc1 | 14.9%
CC(C)(C)c1cc(CN2CCN(CCC#N)CC2)cc(C(C)(C)C)c1O | -2.1%
Cc1ccc(SCC(=O)c2sc(-c3ccccc3)nc2C)cc1 | 60.9% (active)
CCCC(=O)Nc1nc2ccc(NC(=O)c3cccnc3)cc2s1 | 16.4%
O=C(NCCc1ccc2c(c1)OCCO2)c1cc2ccccc2o1 | 41.2%
O=C(N/N=C\c1cccc(Br)c1)c1ccccc1-n1cccc1 | 73.3% (active)
COc1ccc(CN2CC(C(=O)NCCN3CCN(c4ccccc4F)CC3)CC2=O)cc1 (configuration not stated) | -6.5%
CCCCOc1ccc(-c2ncc(C(=O)OCC)c(N)n2)cc1 | -11.5%
COc1ccc(C2C(C#N)=C(/N=C/N3CCOCC3)OC3=C2C(=O)CC(C)(C)C3)cc1OC (configuration not stated) | 21%
COCCCNC(=O)C1CC(=O)N(CCc2ccccc2)C1 (configuration not stated) | -3.4%
CC(C)OCCCNc1ncnc2c1[nH]c1ccc(F)cc12 | 31.8%
Cn1cnc([N+](=O)[O-])c1Sc1ccccc1 | 30.3%
CCOC(=O)C1CCCCN1Cc1ccc(OC)c(OC)c1OC (configuration not stated) | 58.1% (active)
